The nature of assay [1]: StAR promoter reporter inhibitors, counter-screen for LRH-1 inverse agonist project, cell-based, luminescence, high throughput (AID 651611; in the data active = inhibition above about 28%). The settings on record: StAR promoter luciferase reporter counterscreen, at 3.6 µM, stronger effect = higher value. (In general: The purpose of a counterscreen is to sort out artefacts and off-target activity.)
Assay [2] addresses Nuclear receptor subfamily 5 group A member 2 (Homo sapiens) (UniProt O00482). The assay can be described thus: NR5A2 activity suppression in reporter cells – cell-based, luminescence, confirmation (AID 651613; in the data active = inhibition above about 42%;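 note: HEK293T cells co-transfected with LRH-1 and StAR promoter luciferase reporter; 0% = vehicle wells and 100% = parental cells lacking receptor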). The settings on record: cell-based LRH-1 luciferase reporter, inverse agonism; at 3.6 µM; stronger effect = higher value.
Assay [3] has as its target Steroidogenic factor 1 (Homo sapiens) (UniProt Q13285). As to the kind of experiment: inverse agonism at SF1 nuclear receptor – cell-based, luminescence, high throughput, counter-screen for LRH-1 inverse agonist project (AID 651614).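 Note: cells cotransfected with StAR promoter reporter and SF1 expression vector; 0% = vehicle on cells with receptor and 100% = vehicle on cells lacking receptor.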 The settings on record: cell-based SF1 luciferase reporter, at 3.6 µM, stronger effect = higher value.
Assay [4] is described as follows: compounds suppressing VP16-driven luciferase signal – cell-based, luminescence, high throughput, counter-screen for LRH-1 inverse agonist project (AID 651615; in the data active = inhibition above about 33%). Particulars: Gal4-VP16 luciferase reporter cells, at 3.6 µM, stronger effect = higher value.

Unmarked numbers belong to inactive results. The source made the active and inactive calls. Cut-off read from the data, not from the text of the source, unless noted: active = inhibition above about 44%; inactive = the rest.

Nuclear receptor subfamily 5 group A member 2 (Homo sapiens), sequence (O00482 whole entry, looked up): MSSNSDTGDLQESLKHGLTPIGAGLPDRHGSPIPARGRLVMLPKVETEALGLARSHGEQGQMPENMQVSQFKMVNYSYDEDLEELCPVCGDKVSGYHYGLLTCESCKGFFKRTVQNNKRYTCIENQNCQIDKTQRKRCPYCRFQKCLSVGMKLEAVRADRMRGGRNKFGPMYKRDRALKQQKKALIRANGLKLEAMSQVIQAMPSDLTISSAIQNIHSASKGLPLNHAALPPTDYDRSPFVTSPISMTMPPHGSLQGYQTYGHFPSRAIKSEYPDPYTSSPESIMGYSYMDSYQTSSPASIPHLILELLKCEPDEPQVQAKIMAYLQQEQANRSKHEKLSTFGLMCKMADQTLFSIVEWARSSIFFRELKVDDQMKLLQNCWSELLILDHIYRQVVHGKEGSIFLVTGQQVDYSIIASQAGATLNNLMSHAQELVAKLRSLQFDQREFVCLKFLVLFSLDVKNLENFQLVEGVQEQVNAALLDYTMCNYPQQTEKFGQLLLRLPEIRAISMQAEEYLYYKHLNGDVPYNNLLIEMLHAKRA
Steroidogenic factor 1 (Homo sapiens), sequence (Q13285 whole entry, looked up, the tested form may be a part): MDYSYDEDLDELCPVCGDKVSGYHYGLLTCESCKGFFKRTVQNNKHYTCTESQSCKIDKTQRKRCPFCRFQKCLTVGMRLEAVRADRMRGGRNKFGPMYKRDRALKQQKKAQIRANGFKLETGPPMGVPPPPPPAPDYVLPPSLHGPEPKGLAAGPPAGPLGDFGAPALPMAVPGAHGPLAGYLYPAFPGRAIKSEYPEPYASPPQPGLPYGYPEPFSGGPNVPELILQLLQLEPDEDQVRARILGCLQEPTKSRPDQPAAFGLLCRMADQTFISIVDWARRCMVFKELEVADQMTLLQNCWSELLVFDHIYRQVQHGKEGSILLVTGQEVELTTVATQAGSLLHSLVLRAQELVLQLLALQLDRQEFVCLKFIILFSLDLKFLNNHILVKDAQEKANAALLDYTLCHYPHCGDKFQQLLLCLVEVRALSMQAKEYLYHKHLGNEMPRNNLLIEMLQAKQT

`C/C(=N\Nc1cc(C(F)(F)F)ccc1Cl)c1ccncc1`: the inhibition (in general, the relative decrease from the control value, in per cent) in assay [1] was 2.53%; in assay [2], 40%; in assay [3], 47.6% (active); in assay [4], 3.73%.
As to `O=C(COc1ccc(Nc2ccccc2)cc1)Nc1ccncc1`, the inhibition in assay [1] is 19.2%; in assay [2], 52.8% (active); in assay [3], 51.6% (active); in assay [4] it was 41.4% (active).
For the molecule `COc1ccc(NC(=O)CN2C(=O)NC3(CCCC3)C2=O)cc1`, the inhibition in assay [1] is -8.92%; in assay [2], 51.2% (active); in assay [3] it was 47.5% (active); in assay [4] it was -17.1%.
Consider `Cc1cc(NC(=O)c2ccc([N+](=O)[O-])o2)ccc1NC(=O)c1ccco1`, for which the inhibition in assay [1] was 1.92%; in assay [2], 50.6% (active); in assay [3], 55.5% (active); in assay [4], -13.8%.
On to `COc1cccc(COC(=O)C2CC(=O)N(Cc3ccco3)C2)c1OC` (stereo not drawn), for which the inhibition in assay [1] is 12%; in assay [2] it was 30.3%; in assay [3], 31%; in assay [4], -7.19%.
For `O=[N+]([O-])c1cccc(-c2ccc(/C=N/NC(=S)NCc3ccco3)o2)c1`, the inhibition in assay [1] is 10.6%; in assay [2] it was 48.5% (active); in assay [3], 51.2% (active); in assay [4], -3.67%.
For `O=C(Nc1ccc(N2CCN(C(=O)c3ccc(Cl)cc3)CC2)cc1)c1ccc([N+](=O)[O-])o1`, the inhibition in assay [1] is 24.9%; in assay [2] it was 51.9% (active); in assay [3], 66.2% (active); in assay [4], 1.04%.
On to `CCOc1ccc(NC(=O)CSc2nnc(CNC(=O)c3cccs3)o2)cc1`, for which the inhibition in assay [1] is 20%; in assay [2], 60.3% (active); in assay [3], 59.6% (active); in assay [4], -0.65%.
With `Cc1cc2ccccn2c1C(=O)c1cccc([N+](=O)[O-])c1`, the inhibition is 10.1% in assay [1], 44% (active) in assay [2], 42% in assay [3] and -4.87% in assay [4].
For the molecule `CC(C)C(=O)Nc1ccc(C(=O)CN2C(=O)NC3(CCOc4ccccc43)C2=O)cc1` (stereo not drawn), the inhibition was 8.93% in assay [1], 37.1% in assay [2], 36.7% in assay [3] and 7.98% in assay [4].
In the same order, the values of `O=C(Nc1ccc(N2CCN(C(=O)c3ccco3)CC2)cc1)c1ccc2c(c1)OCO2` are 23.4%, 48.3% (active), 50.7% (active) and 60.5% (active).
Take `CC1(C)CC2CC(C)(CN2S(=O)(=O)c2ccc(C(=O)Nc3cccc(S(=O)(=O)N4CCOCC4)c3)cc2)C1` (stereo not drawn): the inhibition in assay [1] is 13%; in assay [2], 59% (active); in assay [3], 56.4% (active); in assay [4], 56% (active).
In the case of `Cc1cc(O)c(NC(=O)c2cc([N+](=O)[O-])ccc2Cl)cc1C`, the inhibition in assay [1] was 35% (active); in assay [2], 53.6% (active); in assay [3], 58.8% (active); in assay [4] it was -8.66%.
Regarding `Cc1no[n+]([O-])c1COc1ccc(/C=N/n2nnnc2N)cc1`, the inhibition was -1.3% in assay [1], 51.9% (active) in assay [2], 48.4% (active) in assay [3] and 0.06% in assay [4].
In the same order, the values of `O=C(CSc1nc2cccc(F)c2c(=O)n1-c1ccccc1)Nc1ccc2c(c1)CCC2` are 19.2%, 57.3% (active), 57.5% (active) and -5.06%.
As to `CN(C)c1ccc(CN(C(=O)C2COc3ccccc3O2)C2CCS(=O)(=O)C2)cc1` (stereo not drawn), the inhibition in assay [1] is 3.73%; in assay [2], 35.1%; in assay [3], 39.1%; in assay [4] it was 1.92%.
Consider `COc1ccc(OC)c(NC(=O)c2ccccc2NC(=O)c2ccco2)c1`, for which the inhibition is 12.6% in assay [1], 45.3% (active) in assay [2], 47.3% (active) in assay [3] and -1.48% in assay [4].
In the same order, the values of `Cc1sc(NC(=O)C(C)C)c(C(=O)Nc2ccccc2)c1C` are 13.2%, 50.2% (active), 45.9% (active) and -9.75%.
In the same order, the values of `Cc1ccc(/C=C2\SC(=S)N(c3c(C)n(C)n(-c4ccccc4)c3=O)C2=O)cc1` are 9.85%, 55.7% (active), 45.5% (active) and -2.06%.
For `O=C1C=C(NCCc2ccccc2)C2(CCCCC2)O1`, the inhibition in assay [1] is 3.62%; in assay [2], 59.9% (active); in assay [3], 49.5% (active); in assay [4], -3.99%.
With `O=C(COc1ccc(C(=O)c2ccccc2)cc1)NCc1ccc(F)cc1`, the inhibition is 19.9% in assay [1], 28.7% in assay [2], 37.9% in assay [3] and 30.4% in assay [4].
In the same order, the values of `CC(=O)c1ccc(NC(=O)CN2C(=O)NC3(CCc4ccccc43)C2=O)cc1` (stereo not drawn) are 12.2%, 61.5% (active), 49.3% (active) and -0.14%.
In the same order, the values of `CCOc1ccc(NC(=O)COC(=O)C2CCC(=O)N2)c([N+](=O)[O-])c1` (stereo not drawn) are 4.31%, 50.5% (active), 43.6% (active) and -7.9%.
Take `O=C(Nc1ccc(S(=O)(=O)N2CCCC2)cc1)c1ccc([N+](=O)[O-])o1`: the inhibition in assay [1] was 26.2%; in assay [2], 58.8% (active); in assay [3] it was 62.7% (active); in assay [4], 15.1%.
As to `Cc1cc(C(=O)CSc2nnnn2-c2ccccc2)c(C)n1-c1ccc2c(c1)OCO2`, the inhibition in assay [1] is 0.11%; in assay [2], 42.3% (active); in assay [3], 28.5%; in assay [4], 27.6%.
On to `COc1ccc(N2CCN(C(=O)c3ccc(CNS(=O)(=O)c4cccc(OC)c4)cc3)CC2)cc1`, for which the inhibition was 9.25% in assay [1], 27.8% in assay [2], 29.5% in assay [3] and 6.88% in assay [4].
Regarding `COc1ccc(NC(=O)CN2C(=O)NC3(CCCC3)C2=O)cc1Cl`, the inhibition in assay [1] is 2.83%; in assay [2] it was 54.6% (active); in assay [3] it was 60.6% (active); in assay [4], -7.78%.

The values are drawn from PubChem BioAssay.
